# Source: PubChem BioAssay (NCI)
# This is part of a sample that, as a whole, favours compounds with a hit. Of some 79,000 tested, about 15% had one in any assay. Unmarked numbers belong to inactive results. Activity calls are given as the source filed them. Rule as the data show it: active = growth inhibition above about 70%; inactive = the rest.
# Key:
# [1] = NCI Yeast Anticancer Drug Screen. Data for the rad50 strain (AID 155);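 also: 0% = growth of vehicle-only cultures of the same strain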; settings: S. cerevisiae rad50 strain growth inhibition, active compounds read high
# Outline: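 A DNA repair-deficient yeast mutant serves as the test organism; compound-induced growth inhibition is calculated against vehicle-treated cells.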
# [2] = NCI Yeast Anticancer Drug Screen. Data for the mec2-1 strain (AID 157); settings: S. cerevisiae mec2-1 strain, active compounds read high
# Outline: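 Test agents were screened against the mec2-1 yeast strain, with defined DNA repair or cell cycle alteration. Growth was scored as inhibition against vehicle-only controls.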
# [3] = NCI Yeast Anticancer Drug Screen. Data for the sgs1 mgt1 strain (AID 161);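 also: 0% = growth of cultures given vehicle only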; settings: S. cerevisiae sgs1 mgt1 strain, active compounds read high
# Outline: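 Test agents were incubated with a DNA-repair-mutant yeast strain. Growth was then read and compared against vehicle-treated controls.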
# [4] = NCI Yeast Anticancer Drug Screen. Data for the cln2 rad14 strain (AID 165);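 also: 0% = growth equal to vehicle treated cultures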; settings: S. cerevisiae cln2 rad14 strain, active compounds read high
# Outline: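 Growth of compound-exposed yeast (cln2 rad14 genotype) measured and expressed as inhibition relative to vehicle.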
# [5] = NCI Yeast Anticancer Drug Screen. Data for the bub3 strain (AID 167); settings: S. cerevisiae bub3 mutant strain, active compounds read high
# Outline: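 Inhibition values come from growth of compound-treated mutant yeast normalised to vehicle-treated controls.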
# [6] = NCI Yeast Anticancer Drug Screen. Data for the mlh1 rad18 strain (AID 175); settings: S. cerevisiae mlh1 rad18 strain growth inhibition, active compounds read high
# Outline: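 In this whole-cell yeast screen, a strain with altered DNA damage repair is challenged with compound, and its growth is measured against matched vehicle-treated controls.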
# [7] = at 5.0 µM (retest, dose inferred, filed as 0.5)
# [8] = at 50.0 µM (retest, dose inferred, filed as 5.0)
Compound,"growth inhibition [1, 7]","growth inhibition [1, 8]",growth inhibition ([1]; at 50.0 µM),"growth inhibition [2, 7]","growth inhibition [2, 8]",growth inhibition ([2]; at 50.0 µM),"growth inhibition [3, 7]","growth inhibition [3, 8]",growth inhibition ([3]; at 50.0 µM),"growth inhibition [4, 7]","growth inhibition [4, 8]",growth inhibition ([4]; at 50.0 µM),"growth inhibition [5, 7]","growth inhibition [5, 8]",growth inhibition ([5]; at 50.0 µM),"growth inhibition [6, 7]","growth inhibition [6, 8]",growth inhibition ([6]; at 50.0 µM)
COc1ccc(C2C3=C(CCCC3=O)Oc3cc4c(cc32)OCO4)c(OC)c1 (configuration not stated),17%,92% (active),3.95%,-3%,90% (active),18.8%,6%,92% (active),-11.7%,6%,88% (active),-6.1%,8%,94% (active),1.05%,4%,92% (active),8.95%
N#Cc1sc2c(c1OC(=O)c1ccc(Cl)cc1)c(=O)n(-c1ccccc1)c(=S)n2-c1ccccc1,-4%,-16%,1.5%,5%,-24%,2.4%,-3%,0%,-0.45%,5%,6%,34.5%,-3%,2%,4.95%,-2%,1%,-7.35%
O=C(Nc1cc(Cl)ccc1Cl)Nc1ccc(Cl)cc1C(=O)c1ccccc1,98% (active),99% (active),84.9% (active),97% (active),98% (active),91.6% (active),27%,95% (active),88.9% (active),73% (active),92% (active),88% (active),71% (active),87% (active),79.3% (active),100% (active),99% (active),88.2% (active)
CCCCCCCCCCNC(=O)C[n+]1cccc(C(=O)NCc2ccccc2)c1,8%,99% (active),99.5% (active),-1%,100% (active),99.7% (active),5%,100% (active),99.5% (active),14%,99% (active),98.8% (active),8%,99% (active),99.4% (active),11%,99% (active),99.5% (active)
c1ccc(NNc2ccc3ccccc3n2)cc1,3%,96% (active),38.6%,-21%,2%,44.6%,-3%,18%,77.2% (active),-6%,-1%,39%,24%,85% (active),77.6% (active),0%,40%,65.8%
C[C@]12CC[C@@H]3c4ccc(O)cc4CC[C@H]3[C@@H]1CC[C@@H]2NCCCCCCO,21%,25%,14.6%,18%,19%,48.6%,18%,38%,34.4%,26%,31%,-13.2%,15%,34%,-6.1%,21%,37%,-3.2%
CC(=O)Oc1c(C)cc(C)cc1Cc1cc(C(C)=O)cc(Cc2cc(C)cc(C)c2OC(C)=O)c1OC(C)=O,30%,91% (active),94.5% (active),17%,88% (active),93.2% (active),47%,91% (active),95.6% (active),28%,88% (active),97% (active),22%,87% (active),94.3% (active),46%,91% (active),92.5% (active)
COc1ccc(C2=CC(=O)C=CC2=O)cc1,19%,91% (active),99% (active),3%,97% (active),99.5% (active),14%,90% (active),98.7% (active),-5%,70% (active),82.2% (active),28%,99% (active),99.5% (active),18%,89% (active),99.2% (active)
CCCCCCCCCCCCSC(=NCC)NCC,89% (active),99% (active),99.6% (active),79% (active),100% (active),99.8% (active),98% (active),100% (active),48.8%,59%,99% (active),99.1% (active),96% (active),100% (active),99.6% (active),89% (active),99% (active),99.5% (active)
O=[N+]([O-])/C(Cl)=C(\Nc1ccccc1)C(Cl)=C(Cl)Cl,55%,99% (active),88.2% (active),82% (active),99% (active),92.2% (active),73% (active),99% (active),88.8% (active),64%,99% (active),90.9% (active),76% (active),99% (active),90.4% (active),83% (active),99% (active),85.1% (active)
Nc1cc2c(c[n+](CCCBr)c3ccccc23)c2ccccc12,41%,98% (active),66.8%,23%,99% (active),64.6%,58%,99% (active),68.2%,46%,98% (active),33.1%,52%,99% (active),46.5%,24%,98% (active),71.1% (active)
COc1ccccc1/C=N/Nc1nnc(N/N=C/c2ccccc2OC)c2ccccc12,-1%,56%,74.6% (active),13%,73% (active),95.8% (active),10%,89% (active),58%,-8%,82% (active),97.3% (active),-5%,94% (active),96.2% (active),-5%,99% (active),93.4% (active)
CCOC(=O)c1sc(N/N=C2\NC(=O)/C(=C/c3ccc([N+](=O)[O-])cc3)S2)nc1C,13%,74% (active),92.8% (active),10%,90% (active),73.9% (active),12%,92% (active),97.7% (active),-4%,87% (active),87.1% (active),-26%,92% (active),95.3% (active),22%,92% (active),96.2% (active)
COc1ccc(-c2c(C#N)cc(OC)c(OC)c2OC)c(C=O)c1,2%,24%,43.4%,-5%,29%,31.8%,-19%,62%,40.9%,0%,11%,80.2% (active),-3%,26%,75% (active),11%,57%,76.3% (active)
CC(=O)N[C@H]1CC[C@H]2[C@@H]3CCC4=CC(=O)CC[C@]4(C)[C@H]3CC[C@]12C,5%,94% (active),33.2%,-11%,95% (active),94.5% (active),10%,-10%,94.2% (active),-8%,97% (active),79.5% (active),-1%,97% (active),98% (active),-4%,95% (active),93.8% (active)
O=C(O)Cc1cc(I)c(Oc2ccc(O)c(I)c2)c(I)c1,-6%,92% (active),89.8% (active),0%,98% (active),92.2% (active),7%,93% (active),91% (active),29%,97% (active),89.3% (active),22%,98% (active),91.7% (active),20%,97% (active),89.7% (active)
COC(=O)CCCCCOS(=O)(=O)c1ccc(C)cc1,1%,-5%,26.9%,-3%,-5%,16.2%,-4%,-3%,21.9%,-3%,-14%,84.2% (active),-1%,-5%,1.05%,-5%,-8%,0.7%
Cn1cnc([N+](=O)[O-])c1S,2%,1%,-4.8%,-2%,9%,16.2%,0%,-2%,8.45%,-5%,13%,44%,0%,3%,-0.8%,1%,9%,21.6%
CC12CCC3C(CCC4CC(O)CCC43C)C1CC1C2=NOC1O (configuration not stated),0%,99% (active),25.8%,-2%,99% (active),18.2%,0%,99% (active),72.2% (active),-8%,99% (active),21%,-3%,99% (active),73% (active),-1%,99% (active),56.7%
